Data: PubChem BioAssay AID1159580 (chemical genetic matrix, 2015)
Hit rate of the full screen: of about 5,500 compounds, about 2,000 (36%) were called active. Not shown: some 18% with an inconclusive outcome. Cut-off read from the data, not from the text of the source: active = normalized growth mostly below about 0.91 (no sharp cut-off); inconclusive = no clear call, values can overlap the other calls; inactive = mostly above about 0.92. The list shows a part of the results.

Test: chemical genetic growth profiling, strain panel (AID 1159580);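 note: tested at 20 µM; growth read once vehicle control cultures reached saturation at 30 °C; 1 = growth at the plate median or of vehicle wells; lower values mean less growth of the strain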
Conditions: S. cerevisiae deletion strains, growth OD

Measured: normalized growth

O=c1[nH]c2cc(Cl)ccc2c(O)c1-c1ccc(Oc2ccccc2)cc1
inactive: locus YAL040C, strain CLN3, active compounds read low 1 | locus YCL061C, strain MRC1 (second series), active compounds read low 0.993 | locus YDR150W, strain NUM1, active compounds read low 0.992 | locus YDR363W, strain ESC2, active compounds read low 1 | locus YER002W, strain NOP16, active compounds read low 1.01 | locus YGR078C, strain PAC10, active compounds read low 1.01 | locus YJR075W, strain HOC1, active compounds read low 0.987 | locus YMR263W, strain SAP30, active compounds read low 0.999 | locus YMR307W, strain GAS1, active compounds read low 0.983 | locus YNL128W, strain TEP1, active compounds read low 1.02 | locus YNL153C, strain GIM3, active compounds read low 1.03 | locus YNL175C, strain NOP13, active compounds read low 1 | locus YNL197C, strain WHI3, active compounds read low 1.01 | locus YNL224C, strain SQS1, active compounds read low 1 | locus YNL322C, strain KRE1, active compounds read low 0.988 | locus YOR083W, strain WHI5 (second series), active compounds read low 0.99 | locus YPL055C, strain LGE1, active compounds read low 1.01
